From PubChem BioAssay (Tox21) come the findings set out here.

“And” between values parts separate entries of the source, which are not always exact repeats. Identical values can stand only once. Results filed as inconclusive are left out. Entries that show only a call come without a potency. The source made the active and inactive calls. Calls follow the shape of the dose curve; as a rule, active = well fitted curve in the direction sought with a large enough effect in the repeat runs; inconclusive = weak or mixed curves; inactive = no such curve, though single readings can be large; an effect the other way counts as inactive or inconclusive.
Potency is read from the fitted curve at half-maximal effect.

The nature of the first test: qHTS RealTime-Glo MT Cell Viability Assay in HepG2 cells - 32 hour (AID 1224877). Also: nearly all actives have a fitted effect of over 55% in size. The following applies: RealTime-Glo luminescence; series mostly up to 76.8 µM. The procedure, abridged: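 HepG2 cells were seeded at 600 cells/well together with NanoLuc luciferase and a cell-permeant prosubstrate, preincubated 5 h at 37 C/5% CO2, then pin-dosed with compounds in DMSO. Nonlytic luminescence from viable cells was read at each time point.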
On to `COP(=S)(OC)Oc1nc(Cl)c(Cl)cc1Cl`, for which the Potency entry is “inactive”.
For the compound `[O-][Cl+3]([O-])([O-])O`, the Potency result was “inactive”.
The same measure, in the same setting: in the case of `CCCCC/C=C\C/C=C\C/C=C\C/C=C\CCCC(=O)NCC(=O)O` it was “inactive”; in that of `c1ccc(Nc2ccc(Nc3ccccc3)cc2)cc1`, “inactive”; in that of `O=Cc1ccccc1`, “inactive”.
`N#CC(C#N)=NNc1cccc(Cl)c1`: the Potency is 21.9 µM (active).
On to `CC[C@H](C)[C@H]1O[C@]2(C=C[C@@H]1C)C[C@@H]1C[C@@H](C/C=C(\C)[C@@H](O[C@H]3C[C@H](OC)[C@@H](O[C@H]4C[C@H](OC)[C@@H](NC)[C@H](C)O4)[C@H](C)O3)[C@@H](C)/C=C/C=C3\CO[C@@H]4[C@H](O)C(C)=C[C@@H](C(=O)O1)[C@]34O)O2`, for which the Potency is 9.77 µM (active).
The same measure, in the same setting: in the case of `Nc1cc(Cl)ccc1Cl` it was “inactive”; in that of `BrCC(Br)(Br)Br`, “inactive”; in that of `CCC(OC(C)=O)C(CC(C)NC)(c1ccccc1)c1ccccc1` (stereo not given), 62.2 µM (active).
With `O=C1C2(Cl)C3(Cl)C4(Cl)C(Cl)(Cl)C5(Cl)C3(Cl)C1(Cl)C5(Cl)C24Cl` (stereo not given), the Potency was 48.2 µM (active) and 46.9 µM (active).
The same measure, in the same setting: for `CSC(C)(C)/C=N/O` the value was “inactive”.
On the same count and under the same terms, in the case of `NC(=O)C(Cl)Cl` it was “inactive”.
Same read-out and setting: in the case of `CN(C)CCc1c[nH]c2ccccc12` it was “inactive”.
As to `CCCCn1cc[n+](C)c1` (tested in a mixture with another compound), the Potency result is “inactive”.
On the same count and under the same terms, in the case of `CCC(C)c1cccc(C(C)CC)c1O` (stereo not given) it was “inactive”; in that of `Fc1ccc(C(OCCN2CCN(CCCc3ccccc3)CC2)c2ccc(F)cc2)cc1`, 23.9 µM (active); in that of `CCN(CC)CCN1C(=O)CN=C(c2ccccc2F)c2cc(Cl)ccc21`, “inactive”.
Consider `Nc1ccccc1-c1ccccc1`, for which the Potency result is “inactive”.
Regarding `O=[N+]([O-])c1cc(C(F)(F)F)c(Cl)c([N+](=O)[O-])c1Nc1ncc(C(F)(F)F)cc1Cl`, the Potency is 17.4 µM (active).
Same read-out and setting: in the case of `CCCCn1cc[n+](C)c1.[Cl][Fe-]([Cl])([Cl])[Cl]` it was “inactive”.
Consider `Nc1nc(N)nc(Cl)n1`, for which the Potency result was “inactive”.
With `Oc1cccc(Cl)c1Cl`, the Potency entry is “inactive”.
On the same count and under the same terms, in the case of `Brc1cccc(-c2ccccc2)c1` it was “inactive”; in that of `CCCCCON=O`, “inactive”; in that of `CC(=O)C(Cl)C(=O)N(C)C` (stereo not given), “inactive”.
The same measure, in the same setting: for `COc1ccc2[nH]cc(CCN(C(C)C)C(C)C)c2c1` the value was “inactive”; for `Cc1ccn2nc(S(=O)(=O)Nc3c(F)cccc3F)nc2n1`, “inactive”; for `COC(=O)C(C)N(C(=O)c1ccco1)c1c(C)cccc1C` (stereo not given), “inactive”.
Still for that read-out and setting: for `CN1CCc2cc(Cl)c(O)cc2[C@H]2c3ccccc3CC[C@@H]21` the value was “inactive”; for `O=c1c2ccccc2c(=O)c2c1cc(Cl)c1[nH]c3c([nH]c12)c(Cl)cc1c(=O)c2ccccc2c(=O)c13`, “inactive”; for `N#CSCc1ccccc1`, “inactive”.
For `CN(C)C(=S)SSC(=S)N(C)C`, the Potency is 54.2 µM (active) and 245 nM (active) and 169 nM (active).

A further test is described as follows: A CellTox Green Cytotoxicity Assay to monitor cytotoxicity in HepG2 cells - 24 hour (AID 1224878). Also: nearly all actives have a fitted effect of over 45% in size. The note with it: CellTox Green fluorescence; series mostly up to 76.8 µM. The procedure, abridged: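 Fluorescent DNA-binding dye, 600 HepG2 cells/well, 5 h preincubation then compound in DMSO; same plates read at 0–40 h, 37 C.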
Take `COP(=S)(OC)Oc1nc(Cl)c(Cl)cc1Cl`: the Potency result was “inactive”.
For the compound `[O-][Cl+3]([O-])([O-])O`, the Potency entry was “inactive”.
Still for that read-out and setting: for `CCCCC/C=C\C/C=C\C/C=C\C/C=C\CCCC(=O)NCC(=O)O` the value was “inactive”; for `c1ccc(Nc2ccc(Nc3ccccc3)cc2)cc1`, “inactive”; for `O=Cc1ccccc1`, “inactive”.
The same measure, in the same setting: in the case of `N#CC(C#N)=NNc1cccc(Cl)c1` it was 24.5 µM (active).
Still for that read-out and setting: in the case of `CC[C@H](C)[C@H]1O[C@]2(C=C[C@@H]1C)C[C@@H]1C[C@@H](C/C=C(\C)[C@@H](O[C@H]3C[C@H](OC)[C@@H](O[C@H]4C[C@H](OC)[C@@H](NC)[C@H](C)O4)[C@H](C)O3)[C@@H](C)/C=C/C=C3\CO[C@@H]4[C@H](O)C(C)=C[C@@H](C(=O)O1)[C@]34O)O2` it was 11 µM (active); in that of `Nc1cc(Cl)ccc1Cl`, “inactive”.
With `C1=CCC=C1`, the Potency entry was “inactive”.
Consider `BrCC(Br)(Br)Br`, for which the Potency result is “inactive”.
Same read-out and setting: for `CCC(OC(C)=O)C(CC(C)NC)(c1ccccc1)c1ccccc1` (stereo not given) the value was 55.4 µM (active).
Still for that read-out and setting: for `O=C1C2(Cl)C3(Cl)C4(Cl)C(Cl)(Cl)C5(Cl)C3(Cl)C1(Cl)C5(Cl)C24Cl` (stereo not given) the value was 48.2 µM (active) and 41.8 µM (active).
The same measure, in the same setting: for `O=C1C(Cl)=C(Cl)C(=O)C(Cl)=C1Cl` the value was 24.5 µM (active) and 17.4 µM (active); for `CSC(C)(C)/C=N/O`, “inactive”.
Regarding `NC(=O)C(Cl)Cl`, the Potency entry is “inactive”.
Still for that read-out and setting: in the case of `CN(C)CCc1c[nH]c2ccccc12` it was “inactive”.
Turning to `CCCCn1cc[n+](C)c1` (tested in a mixture with another compound), the Potency result is “inactive”.
On the same count and under the same terms, for `CCC(C)c1cccc(C(C)CC)c1O` (stereo not given) the value was 19.5 µM (active); for `Fc1ccc(C(OCCN2CCN(CCCc3ccccc3)CC2)c2ccc(F)cc2)cc1`, 23.9 µM (active).
In the case of `CCN(CC)CCN1C(=O)CN=C(c2ccccc2F)c2cc(Cl)ccc21`, the Potency result is “inactive”.
On the same count and under the same terms, for `Nc1ccccc1-c1ccccc1` the value was “inactive”; for `O=[N+]([O-])c1cc(C(F)(F)F)c(Cl)c([N+](=O)[O-])c1Nc1ncc(C(F)(F)F)cc1Cl`, 12.3 µM (active); for `CCCCn1cc[n+](C)c1.[Cl][Fe-]([Cl])([Cl])[Cl]`, “inactive”.
In the case of `Nc1nc(N)nc(Cl)n1`, the Potency entry is “inactive”.
Still for that read-out and setting: in the case of `Oc1cccc(Cl)c1Cl` it was “inactive”; in that of `Brc1cccc(-c2ccccc2)c1`, “inactive”; in that of `CCCCCON=O`, “inactive”.
Same read-out and setting: in the case of `CC(=O)C(Cl)C(=O)N(C)C` (stereo not given) it was “inactive”; in that of `COc1ccc2[nH]cc(CCN(C(C)C)C(C)C)c2c1`, “inactive”; in that of `Cc1ccn2nc(S(=O)(=O)Nc3c(F)cccc3F)nc2n1`, “inactive”.
The same measure, in the same setting: in the case of `CN1CCc2cc(Cl)c(O)cc2[C@H]2c3ccccc3CC[C@@H]21` it was “inactive”.
On to `[C-]1=CC=CC1.[Cl][Zr+2][Cl].c1cc[cH-]c1`, for which the Potency result is “inactive”.
Still for that read-out and setting: in the case of `O=c1c2ccccc2c(=O)c2c1cc(Cl)c1[nH]c3c([nH]c12)c(Cl)cc1c(=O)c2ccccc2c(=O)c13` it was “inactive”.
The same measure, in the same setting: for `N#CSCc1ccccc1` the value was “inactive”.
Still for that read-out and setting: in the case of `ClC1=C(Cl)[C@]2(Cl)[C@H]3[C@H]([C@@H]4C=C[C@H]3C4)[C@@]1(Cl)C2(Cl)Cl` it was 54.9 µM (active); in that of `O=C(N[C@@H]1N=C(c2ccccc2F)c2cccc3c2N(CC3)C1=O)c1cc2ccccc2[nH]1`, 21.3 µM (active).
In the case of `CN(C)C(=S)SSC(=S)N(C)C`, the Potency is 436 nM (active) and 21.3 µM (active).
